Structures are written as SMILES. Where “and” joins values, the source holds several entries; their conditions need not be identical. Identical values can stand only once. Results filed as inconclusive are left out. The source holds several records for some structures; these can differ, active in one and inactive in another. Calls of active or inactive are those of the source. Unless noted, calls come from the whole dose curve; as a rule, active = well fitted curve in the direction sought with a large enough effect in the repeat runs; inconclusive = weak or mixed curves; inactive = no such curve, though single readings can be large; an effect the other way counts as inactive or inconclusive.

From PubChem BioAssay (Tox21) come the findings set out here.

Assay [1] has as its target Thyrotropin receptor (Homo sapiens) (UniProt P16473). The experiment in a line: qHTS assay to identify small molecule agonists of the thyroid stimulating hormone receptor (TSHR) signaling pathway (AID 1224843; calls by dose curve; note: nearly all actives have a fitted effect of over 45% in size). In a few lines:
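TSHR-HEK293 cells in agonist mode, 30 min room-temperature step, then cAMP measured by competitive HTRF (cAMP-d2 with anti-cAMP cryptate) after 1 h at room temperature. Tested at 15 concentrations in triplicate.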

A short description of assay [2]: qHTS assay to identify small molecule agonists of the hypoxia (HIF-1) signaling pathway (AID 1224846; active = well fitted activation curve with a large enough effect in the signal ratio in the repeat runs, not every such curve was filed as active; the % refers to the signal ratio). In short, it runs like this: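 Measured by blue/green FRET after loading CCF4-AM: beta-lactamase expressed from a hypoxia response element in ME-180 cells. Test agents were delivered in DMSO and left 17 hrs; cells had been plated 5 hrs earlier in low-serum (0.5% dialyzed FBS) medium.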

Assay [3] can be described thus: qHTS assay to identify small molecule agonists of H2AX - cell viability counter screen (AID 1224847; calls by dose curve; note: top concentration of the series differs between compounds; nearly all actives have a fitted effect of over 30% in size). In short, it runs like this:
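After overnight plating of 1000 CHO-K1 cells per well, a 15-concentration compound series was applied for 3 hr at 37C. Luminescence from CellTiter-Glo, read following 30 min at room temperature, reflected cell viability.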
(In general: qHTS replaces the single test concentration by a dilution series.)

Assay [4] can be described thus: qHTS assay to identify small molecule antagonists of the estrogen related receptor (ERR) signaling pathway from Tox21 library (AID 1224848). Note: nearly all actives have a fitted effect of over 50% in size. Note: potency is the fitted concentration of half-maximal effect. In a few lines:
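ERR reporter cell line (from NTP) seeded 2,000 cells/well, rested 6 h at 37 C/5% CO2, then pin-dosed with compounds in DMSO. After 18 h at 37 C, ONE-Glo added; luminescence read after 30 min at room temperature.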

A short description of assay [5]: qHTS assay to identify small molecule agonists of the estrogen related receptor (ERR) signaling pathway from Tox21 library (AID 1224849; calls by dose curve; note: nearly all actives have a fitted effect of over 15% in size). As to conditions: ERR reporter cell line, ONE-Glo luciferase, 18 h. In short, it runs like this:
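We plated ERR reporter cells, waited 6 h, added compounds in DMSO by pin tool and incubated them 18 h at 37 C. ONE-Glo was then added and luminescence read after 30 min.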

Assay [6] can be described thus: qHTS RealTime-Glo MT Cell Viability Assay in HepG2 cells - 24 hour (AID 1224867). Note: nearly all actives have a fitted effect of over 50% in size. Note: potency is the fitted concentration of half-maximal effect. In short, it runs like this:
(§1)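 Cells + NanoLuc/prosubstrate dispensed (600 cells/well) → 5 h at 37 C/5% CO2 → compounds in DMSO transferred → 40 h incubation at 37 C, luminescence read at 0, 8, 16, 24, 32, 40 h.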

The nature of assay [7]: A CellTox Green Cytotoxicity Assay to monitor cytotoxicity in HEK293 cells - 0 hour (AID 1224869). Note: nearly all actives have a fitted effect of over 50% in size. In a few lines: (§2)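 Each value comes from one timepoint of a single continuous run in which HEK293 cells with CellTox Green were exposed to compound for up to 40 h at 37 C, dye fluorescence rising with cell death.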
The nature of assay [8]: qHTS RealTime-Glo MT Cell Viability Assay in HepG2 cells - 40 hour (AID 1224870). Note: nearly all actives have a fitted effect of over 50% in size. Note: potency is the fitted concentration of half-maximal effect. In a few lines:
(§3)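 HepG2 cells (600/well) mixed with RealTime-Glo MT reagent, settled 5 h at 37 C/5% CO2 before compound addition. Nonlytic NanoLuc luminescence from viable-cell prosubstrate reduction read repeatedly during 40 h treatment at 37 C.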

Assay [9] in a line: A CellTox Green Cytotoxicity Assay to monitor cytotoxicity in HEK293 cells - 40 hour (AID 1224871). Note: nearly all actives have a fitted effect of over 45% in size. In short, it runs like this:
as §2

Assay [10] is described as follows: qHTS RealTime-Glo MT Cell Viability Assay in HEK293 cells - 16 hour (AID 1224872). Note: nearly all actives have a fitted effect of over 50% in size. Note: potency is the fitted concentration of half-maximal effect. In short, it runs like this:
(§4)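 Tox21 10K qHTS, HEK293, 600 cells/well, RealTime-Glo reagent co-dispensed with cells; 5 h preincubation, compound by pintool, 37 C, luminescence at 0–40 h.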

Assay [11] in a line: qHTS RealTime-Glo MT Cell Viability Assay in HepG2 cells - 8 hour (AID 1224873). Note: nearly all actives have a fitted effect of over 55% in size. Note: potency is the fitted concentration of half-maximal effect. In short, it runs like this:
as §3

Assay [12] in a line: A CellTox Green Cytotoxicity Assay to monitor cytotoxicity in HEK293 cells - 24 hour (AID 1224875). Note: nearly all actives have a fitted effect of over 45% in size. Note: potency is the fitted concentration of half-maximal effect. In a few lines:
as §2

A short description of assay [13]: A CellTox Green Cytotoxicity Assay to monitor cytotoxicity in HepG2 cells - 16 hour (AID 1224876). Note: nearly all actives have a fitted effect of over 45% in size. Note: potency is the fitted concentration of half-maximal effect. In a few lines: (§5)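 Continuous culture of HepG2 cells with a membrane-impermeant DNA dye; rising fluorescence marks dead cells. Compound exposure lasted up to 40 h at 37 C, with reads every 8 h from 0 h.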
A short description of assay [14]: qHTS RealTime-Glo MT Cell Viability Assay in HepG2 cells - 32 hour (AID 1224877). Note: nearly all actives have a fitted effect of over 55% in size. Note: potency is the fitted concentration of half-maximal effect. In a few lines:
as §1

Assay [15] is described as follows: A CellTox Green Cytotoxicity Assay to monitor cytotoxicity in HepG2 cells - 24 hour (AID 1224878). Note: nearly all actives have a fitted effect of over 45% in size. Note: potency is the fitted concentration of half-maximal effect. In short, it runs like this: as §5
The nature of assay [16]: A CellTox Green Cytotoxicity Assay to monitor cytotoxicity in HepG2 cells - 40 hour (AID 1224879). Note: nearly all actives have a fitted effect of over 40% in size. Note: potency is the fitted concentration of half-maximal effect. In short, it runs like this:
as §5

Assay [17] in a line: qHTS assay to identify small molecule agonists of the hypoxia (HIF-1) signaling pathway - cell viability counter screen (AID 1224844; calls by dose curve; note: nearly all actives have a fitted effect of over 50% in size). In a few lines: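 Luminescent ATP content (CellTiter-Glo, 30 min, room temperature) served as the viability measure in HRE-bla ME-180 cells exposed to compounds for 17 hrs in low-serum medium (0.5% dialyzed FBS).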
Assay [18] is described as follows: qHTS assay to identify small molecule agonists of H2AX (AID 1224845; active = well fitted activation curve with a large enough effect in the signal ratio in the repeat runs, not every such curve was filed as active; the % refers to the signal ratio). In a few lines: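 Wild-type CHO-K1 cells, plated overnight, exposed 3hr at 37C to 15 concentrations (0.76% DMSO final). Lysed, then HTRF anti-pH2AX (S139) cryptate and anti-H2AX-d2 antibodies, 24 hr room temperature; 665/620 nm emission read.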
The nature of assay [19]: qHTS RealTime-Glo MT Cell Viability Assay in HEK293 cells - 32 hour (AID 1224868). Note: nearly all actives have a fitted effect of over 50% in size. Note: potency is the fitted concentration of half-maximal effect. In short, it runs like this: as §4
A short description of assay [20]: qHTS RealTime-Glo MT Cell Viability Assay in HEK293 cells - 40 hour (AID 1224874). Note: nearly all actives have a fitted effect of over 50% in size. Note: potency is the fitted concentration of half-maximal effect. As to conditions: RealTime-Glo luminescence; max response: stronger effect = lower value. In a few lines: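 qHTS format; HEK293 cells with NanoLuc/prosubstrate reagent, 37 C/5% CO2 for 5 h pre-dosing; compounds 23 nL in DMSO; luminescence at each time point reflects viable cells.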
% is set by controls: 0 for no effect and ±100 for the full control effect.

Chain of Thyrotropin receptor (Homo sapiens) (P16473 whole entry, looked up): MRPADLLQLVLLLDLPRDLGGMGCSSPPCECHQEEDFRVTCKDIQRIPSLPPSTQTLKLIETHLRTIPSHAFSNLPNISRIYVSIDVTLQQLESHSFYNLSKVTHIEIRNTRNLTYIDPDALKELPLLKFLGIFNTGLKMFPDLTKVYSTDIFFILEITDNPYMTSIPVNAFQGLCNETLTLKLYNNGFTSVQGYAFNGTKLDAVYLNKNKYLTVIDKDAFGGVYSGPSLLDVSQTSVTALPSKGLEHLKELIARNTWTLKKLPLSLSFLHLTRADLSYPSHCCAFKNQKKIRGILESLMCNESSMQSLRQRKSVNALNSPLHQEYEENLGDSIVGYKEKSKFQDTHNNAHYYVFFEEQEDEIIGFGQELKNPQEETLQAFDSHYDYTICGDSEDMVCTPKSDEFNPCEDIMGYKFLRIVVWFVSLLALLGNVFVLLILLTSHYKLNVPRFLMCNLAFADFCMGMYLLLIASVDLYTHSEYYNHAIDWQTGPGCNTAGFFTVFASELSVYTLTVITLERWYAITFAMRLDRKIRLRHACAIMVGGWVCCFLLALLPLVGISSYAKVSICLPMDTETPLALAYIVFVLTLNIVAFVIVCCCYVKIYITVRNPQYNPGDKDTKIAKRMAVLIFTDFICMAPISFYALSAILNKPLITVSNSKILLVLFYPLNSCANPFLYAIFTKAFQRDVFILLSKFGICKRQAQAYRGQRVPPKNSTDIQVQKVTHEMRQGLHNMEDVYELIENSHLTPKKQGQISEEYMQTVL

In the case of `Cc1cccc(N)c1N`, the Potency result in assay [1], in [3], in [4], in assay [6], in assay [7] and in assay [8] was “inactive” each time. Also, the Potency result in assay [9], in assay [10], in assay [11], in assay [12], in assay [13] and in assay [14] was “inactive” in each case. The Potency result in assay [15] and in [16] was “inactive” in each case. Moreover, the result in assay [2] was inactive. Further, the activity change, positive = activation in assay [5] (at 92.4 µM (top of the series)) is 5.31% (inactive) and 103% (active).

With `Cc1c(COC(=O)[C@@H]2[C@H](/C=C(\Cl)C(F)(F)F)C2(C)C)cccc1-c1ccccc1`, the Potency entry in assay [17], in assay [18], in assay [6], in [7], in [8] and in assay [11] was “inactive” in each case. Besides, the Potency result in assay [12], in assay [13], in assay [14], in [15] and in [16] was “inactive” each time. Also, in [2], the outcome was inactive. Moreover, the values for the Potency in [19] and in assay [20] were 21.4 µM (active) and 19.1 µM (active), respectively.

Turning to `ClC1C(Cl)C(Cl)C(Cl)C(Cl)C1Cl` (centres undefined), the call in assay [2] was inactive. Also, the Potency result in [4] is “inactive and 48.6 µM (active)”; in assay [19], “inactive and 54.9 µM (active)”; in [10], “inactive and 49 µM (active)”; in assay [15] it was “inactive and 43.6 µM (active)”; in assay [16], “inactive and 38.9 µM (active)”. Further, the Potency entry in [6], in [7], in assay [8], in assay [11], in assay [13] and in [14] was “inactive” in each case.

In the case of `Oc1cc(Cl)ccc1Oc1ccc(Cl)cc1Cl`, the Potency entry in [18] and in [7] was “inactive” throughout. Further, the Potency is 11.1 µM (active) and 18.8 µM (active) in [4]; 42.2 µM [cytotoxic] (active) and 23.9 µM (active) in assay [6]; 20 µM (active) in [19]; 44.7 µM (active) in assay [8]; 22.4 µM (active) and 23.9 µM (active) in assay [10]; 22.4 µM (active) and 23.9 µM (active) in assay [11]. Also, the Potency was 22.4 µM (active) in assay [12]; 44.7 µM (active) and 19 µM (active) in [13]; 25.1 µM (active) in assay [14]; 22.4 µM (active) and 21.3 µM (active) in assay [15]; 25.1 µM (active) and 23.9 µM (active) in assay [16]. Moreover, the activity change, positive = activation was -45.8% (inactive) in [5] (at 42.5 µM (top of the series)) and -47.1% (inactive) in assay [5] (at 92.4 µM (top of the series)).

For `Brc1ccc(Oc2cc(Br)c(Br)cc2Br)c(Br)c1`, the Potency result in [17], in [3], in assay [4], in [6], in [7] and in assay [8] was “inactive” in each case. For the same compound, the Potency result in assay [9], in assay [11], in assay [12], in [13], in assay [14] and in assay [15] was “inactive” each time. The Potency result in assay [16] is “inactive”. Also, the compound was called inactive in assay [2]. The activity change, positive = activation in [5] (at 92.4 µM (top of the series)) is -14.5% (inactive). In assay [19], the Potency is 43.6 µM (active).

Regarding `CCN(CC)C(=O)SCc1ccc(Cl)cc1`, the Potency entry in [17], in [4], in [6], in [19], in assay [7] and in [8] was “inactive” in each case. The Potency entry in assay [9], in [10], in assay [12], in assay [13], in [14] and in assay [15] was “inactive” each time. For the same compound, the Potency result in assay [16] is “inactive”. In addition, the call in [2] was inactive. Also, the activity change, positive = activation in [5] (at 92.4 µM (top of the series)) is 4.95% (inactive) and 6.33% (inactive). For the same compound, in assay [20], the max response was -8.77% (inactive) and 0.16% (inactive).

Take `CCOc1cc(Oc2ccc(C(F)(F)F)cc2Cl)ccc1[N+](=O)[O-]`: the Potency entry in assay [17], in [18], in assay [3], in assay [6], in assay [7] and in [8] was “inactive” throughout. For the same compound, the Potency result in [9], in [12], in assay [13], in [14], in assay [15] and in assay [16] was “inactive” in each case. Besides, in [2], the outcome was inactive. For the same compound, the activity change, positive = activation in assay [5] (at 92.4 µM (top of the series)) was -29.7% (inactive) and -19.5% (inactive). Besides, the max response in assay [20] is -24.7% (inactive).
